Rows were chosen to be rich in hits. Some 28% of all compounds tested hit in one or more screens of this group.
CYP2C19 activ = cytochrome P450 2C19 (human) activation | P33261 | recombinant CYP2C19, luciferin-H EGE luminescence; stronger effect = higher value; 0 = fully inhibited enzyme, 1 = untreated enzyme | activation factor at 5 µM | 96,000 tested, under 10 active | AID 1025;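 active = activation factor of at least 2 at 5 µM in the primary screen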;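 also: 0 = wells with 2.5 mM tranylcypromine and 1 = vehicle-only wells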
PTK2B oligo ant = blocks oligomerization of human Pyk2 in cells; z-score (the deposit names both 25 µM and 10 µM); 99,000 compounds, 0.83% hits; Q293 cells, Pyk2 FERM NanoBiT luminescence; stronger effect = lower value; AID 1347419;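 active = Z-score of -3 or lower, scaled per plate to the spread of control and sample wells; inactive = z-score above -3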;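 also: negative z-score means lost luminescence so less FERM oligomerization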
Target sequence (Q14289 whole entry, looked up): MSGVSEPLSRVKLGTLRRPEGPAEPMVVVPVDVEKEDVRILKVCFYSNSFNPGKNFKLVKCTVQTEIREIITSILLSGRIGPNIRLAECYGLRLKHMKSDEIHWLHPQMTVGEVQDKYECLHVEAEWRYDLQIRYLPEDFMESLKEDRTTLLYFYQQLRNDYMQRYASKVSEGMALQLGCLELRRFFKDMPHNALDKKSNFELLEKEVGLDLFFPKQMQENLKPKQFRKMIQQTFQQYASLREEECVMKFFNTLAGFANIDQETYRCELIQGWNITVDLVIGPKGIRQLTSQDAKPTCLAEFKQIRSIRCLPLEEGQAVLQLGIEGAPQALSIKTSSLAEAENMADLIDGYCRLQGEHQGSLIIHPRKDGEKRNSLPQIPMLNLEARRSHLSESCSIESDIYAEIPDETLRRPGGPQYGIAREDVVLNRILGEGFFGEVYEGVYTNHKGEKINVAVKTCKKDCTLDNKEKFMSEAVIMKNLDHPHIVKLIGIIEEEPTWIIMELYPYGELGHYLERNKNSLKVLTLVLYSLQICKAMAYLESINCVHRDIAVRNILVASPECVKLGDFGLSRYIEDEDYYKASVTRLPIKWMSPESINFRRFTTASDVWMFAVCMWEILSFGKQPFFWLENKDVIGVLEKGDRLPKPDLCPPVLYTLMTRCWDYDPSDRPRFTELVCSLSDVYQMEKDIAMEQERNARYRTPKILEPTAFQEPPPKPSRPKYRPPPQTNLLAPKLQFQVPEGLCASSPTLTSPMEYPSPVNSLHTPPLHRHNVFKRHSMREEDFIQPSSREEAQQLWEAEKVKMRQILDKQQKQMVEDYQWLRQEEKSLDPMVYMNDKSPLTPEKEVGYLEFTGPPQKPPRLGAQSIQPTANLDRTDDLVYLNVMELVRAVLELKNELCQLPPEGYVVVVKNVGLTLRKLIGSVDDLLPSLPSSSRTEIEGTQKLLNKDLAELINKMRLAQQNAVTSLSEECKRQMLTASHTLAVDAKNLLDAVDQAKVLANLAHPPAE
CYP2C9 activ = CYP2C9 (human) activation. P11712. recombinant CYP2C9, luciferin-H conversion, luminescence; stronger effect = higher value; factor 1 = untreated enzyme, 0 = blocked. activation factor at 5 µM. 96,000 compounds, 1.4% hits;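 active = activation factor of 2 or more for CYP2C9 at a 5 µM dose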;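 also: 0 = sulfaphenazole-blocked wells and 1 = vehicle-only wells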
CYP2C19 inh = human CYP2C19 inhibition; P33261; AID 778; CYP2C19 Supersomes, luciferin-H EGE luminescence, 30 min; 96,000 compounds, 21% hits; inhibition, % at 5 µM;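 active = CYP2C19 inhibition above a set limit at 5 µM in the primary screen, cut at about 50% in these data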;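 also: plate controls were negative control wells for no effect and 2.5 mM tranylcypromine positive control for full effect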
CYP2C9 inh = human CYP2C9 inhibition; AID 777; inhibition, % at 5 µM; CYP2C9 Supersomes, luciferin-H conversion, luminescence; P11712; 96,000 compounds, 20% hits;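 active = blocking of liver enzyme CYP2C9 beyond about 50% at 5 µM, limit read from the data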
* marks the source's active call; other numbers are inactive results; x = no result shown.

SMILES | CYP2C19 activ | PTK2B oligo ant | CYP2C9 activ | CYP2C19 inh | CYP2C9 inh
COc1ccc(C(=O)n2nnc3ccccc32)cc1Br | 1 | 1.38 | 1 | 4.7 | 4.7
CCOC(=O)C1=C(C)N=C2SC(C)C(=O)N2C1c1ccc(OC(C)=O)c(OCC)c1 (stereo unspecified) | 0.3 | x | 0.4 | 65.2* | 63.0*
O=C1OCCC1Sc1nc2ccccc2n1Cc1ccccc1 (stereo unspecified) | 0.2 | 0.19 | 0.5 | 81.9* | 54.8*
COc1ccc(N(CC(=O)NC2CCCCCC2)S(=O)(=O)c2c(C)nn(C)c2C)cc1 | 0.7 | -1.06 | 0.5 | 32.6 | 50.2*
Cc1ccccc1-c1c(C)oc2cc(O)ccc2c1=O | 0.8 | -1.11 | 2.2* | 21.9 | -115.6
Cc1nc2ccccn2c1C(=O)N=Nc1c(O)n(CCC(C)C)c2ccccc12 | x | -0.71 | x | x | x
CCCC(C(=O)NCc1ccc(OC)cc1)N(Cc1ccco1)C(=O)c1snc(C(N)=O)c1N (stereo unspecified) | 0.4 | -0.58 | 0.5 | 60.2* | 48.7
CCCCn1c(NS(=O)(=O)c2ccc(C)cc2)c(S(=O)(=O)c2ccccc2)c2nc3ccccc3nc21 | x | -1.57 | x | x | x
CCCCn1c2nc3ccccc3nc2c2c(=O)n(CCC(C)C)cnc21 | 0.9 | 0.69 | 0.9 | 13.8 | 13.4
COCCn1c(=NC(=O)c2ccc3c(c2)OCO3)c(C#N)cc2c(=O)n3cccc(C)c3nc21 | 1.2 | x | 1.1 | -22.9 | -13.4
O=C(CN1C(=O)c2cccc3cccc1c23)NCc1ccc2c(c1)OCO2 | 0.3 | 0.86 | 4* | 68.0* | -299.5
O=C(NCC1CCCO1)c1nn2cccnc2c1Cl (stereo unspecified) | 1.1 | 0.79 | 1.2 | -14.7 | -19.9
Cc1nc(N)sc1-c1csc(NCc2ccccc2)n1 | 0.7 | -0.43 | 0.6 | 30.0 | 43.3
COc1ccc(CN(C(=O)CNC(=O)c2ccco2)C(C(=O)NC2CCCC2)c2ccco2)cc1 (stereo unspecified) | 0.4 | -0.37 | 0.4 | 61.8* | 62.3*
Cc1ccc(S(=O)(=O)Cn2nnnc2C(c2ccccn2)N2CCN(c3ccccc3)CC2)cc1 (stereo unspecified) | 0.3 | -2.42 | 0.3 | 72.4* | 68.5*
Cc1cccc(NCc2ccccc2O)c1 | 0.1 | 0.72 | 0.5 | 92.2* | 51.4*
O=C(CN1C2=NCCN2c2ccccc21)c1ccc(Br)cc1 | 0.8 | 1.43 | 0.9 | 21.4 | 10.3
CCn1cc(/C=N/NS(=O)(=O)c2ccc(C)cc2)c(C)n1 | 0.1 | 1.44 | 0.2 | 88.3* | 83.0*
COC(=O)C1CCN(c2cc(=O)n(-c3ccc(OC)cc3)c(=O)[nH]2)CC1 | 1.2 | x | 1.3 | -22.9 | -26.2
O=C(O)c1ccc(CSc2nnc(-c3ccco3)o2)cc1 | 1.1 | x | 0.6 | -5.8 | 38.0
CS(=O)(=O)N(Cc1ccccc1)c1ccccc1C(=O)N1CCN(c2ccccc2)CC1 | 0.1 | -1.79 | 0.3 | 94.4* | 72.2*
COCCN(CC(=O)Nc1ccccc1)S(=O)(=O)c1ccc(S(=O)(=O)N2CCCC2)cc1 | 0.9 | 0.24 | 0.3 | 10.6 | 73.4*
Cc1ccnc(NCn2nnc3ccccc32)c1 | 1.1 | 0.05 | 1 | -6.3 | -3.3
Cc1ccc(CS(=O)(=O)Cc2ccc(C(=O)NCc3cccnc3)o2)cc1 | 0.2 | -0.54 | 0.6 | 75.7* | 35.5
Cn1c(=O)[nH]c(=O)c2c1nc(CN1CCN(Cc3ccccc3)CC1)n2CC(N)=O | 1.1 | x | 1.1 | -7.1 | -11.1
SMILES | CYP2C19 activ | PTK2B oligo ant | CYP2C9 activ | CYP2C19 inh | CYP2C9 inh
COc1cc(-c2nnc(SC(C)C(=O)Nc3c(C)n(C)n(-c4ccccc4)c3=O)o2)cc(OC)c1OC (stereo unspecified) | 1 | 0.46 | 0.7 | 4.7 | 25.6
CC(C)(C)C(=O)N1CCN(c2c(Cl)cccc2[N+](=O)[O-])CC1 | 0.4 | -0.61 | 0.1 | 64.8* | 85.2*
O=C(N/N=C/c1cn(-c2ccccc2)nc1-c1cccs1)c1ccccc1F | x | -2.38 | x | x | x
Cc1ccc(CNc2nc3ccccc3s2)s1 | 0.5 | 0.11 | 0.6 | 50.9* | 43.5
COc1ccc(NC(=S)NCCc2c[nH]c3ccc(OC)cc23)c(OC)c1 | 0.3 | 0.58 | 0.4 | 71.1* | 61.9*
Cc1ccc2oc(=O)n(CC(=O)O)c2c1 | 0.9 | x | 1 | 8.2 | 2.1
Cc1ccc(C)c(OCc2nc(-c3cccnc3)no2)c1 | 0.1 | 0.46 | 0.7 | 89.7* | 30.6
CC1CCN(CC(O)COCCC23CC4CC(CC(C4)C2)C3)CC1 (stereo unspecified) | 0.7 | 0.29 | 1.1 | 32.2 | -7.1
COc1ccc(C(C)=O)cc1CSCCC#N | 0.9 | -0.22 | 1 | 7.6 | 3.4
N#C/C(=C(/O)CSc1ccccc1C(=O)O)c1nc2ccccc2s1 | 1.1 | 0.68 | 0.9 | -7.0 | 7.5
CCOC(=O)N1CCC(NC(=O)CCc2c(C)nc3ncnn3c2C)CC1 | 1 | 0.36 | 0.8 | 3.3 | 24.1
CCn1c(Cc2c(C)[nH]c3ccccc23)n[nH]c1=S | 0.1 | 0.18 | 0.9 | 90.8* | 7.2
CCCCn1c(=O)n(CC(O)c2ccccc2)c(=O)c2c1ncn2C1CCCC1 (stereo unspecified) | 0.7 | -0.97 | 0.9 | 33.1 | 5.2
CCOC(=O)C1(CCSC)NC(c2ccco2)C2C(=O)N(C)C(=O)C21 (stereo unspecified) | 0.9 | -0.07 | 1.1 | 5.8 | -7.4
CCOC(=O)N1CCN(S(=O)(=O)c2ccc(OCC)c(C)c2)CC1 | 0 | -0.37 | 1.7 | 95.6* | -66.4
CC(=O)NS(=O)(=O)c1cccnc1Nc1cccc(Cl)c1 | 0.9 | 1.43 | 0.5 | 8.8 | 50.5*
Cn1c(=O)n(Cc2ccccc2)c(=O)c2c1nc(NCC1CCCO1)n2Cc1ccccc1 (stereo unspecified) | 1 | -1.34 | 0.3 | 3.0 | 66.2*
COc1ccc(N(CC(=O)N2CCC(C)CC2)S(=O)(=O)c2c(C)nn(C)c2C)cc1 | 0.3 | x | 0.6 | 74.8* | 37.3
CCOC(=O)c1cnn(-c2cccc(Cl)c2)c1N | 0.4 | -0.14 | 0.6 | 62.1* | 42.4
CCCn1c(=O)c2ccccc2n2c(SCC(=O)c3ccccc3)nnc12 | 0.6 | 0.46 | 0.4 | 37.5 | 55.0*
CCN(CC)S(=O)(=O)c1cccc(C(=O)N[C@H](C(=O)OCC(=O)NC(=O)NC)C(C)C)c1 | 0.7 | 1.04 | 0.8 | 31.4 | 23.8
Cc1cccc2cc(CN(Cc3ccc(F)cc3)C(=O)N(C)C)c3nnnn3c12 | 0.7 | -2.01 | 0.6 | 29.8 | 39.1
CCOC(=O)c1cccc(NC(=O)CSc2nnc(-c3cccnc3)n2C)c1 | 0.8 | -0.07 | 0.6 | 22.0 | 38.3
CC(C)CNC(=O)NC1C(NC(=O)NCC(C)C)N(C)C(=O)N1C (stereo unspecified) | 1.2 | 0.07 | 1.2 | -15.7 | -15.9
CCN(CC)C(=O)CSc1nc2ccccc2c(=O)n1-c1cccc(OC)c1 | 0.7 | 0.12 | 0.3 | 33.3 | 71.4*
SMILES | CYP2C19 activ | PTK2B oligo ant | CYP2C9 activ | CYP2C19 inh | CYP2C9 inh
Cc1csc(NC(=O)CSc2nnc(-c3ccccc3)o2)n1 | 0.8 | 0.49 | 0.9 | 24.4 | 13.0
COc1cc2nc(SCc3ccc(Cl)cc3Cl)n(Cc3cccs3)c(=N)c2cc1OC | 0.7 | 0.16 | 0.3 | 25.6 | 73.8*
COC(=O)c1sccc1NC(=O)CN(C)NS(=O)(=O)c1ccc(Cl)cc1 | 0.8 | 0.35 | 0.9 | 15.3 | 11.1
CC1CN(Cc2nc3c(c(=O)[nH]c(=O)n3C)n2CCCc2ccccc2)CC(C)O1 (stereo unspecified) | x | -0.46 | x | x | x
CCCOc1cc(C)c(S(=O)(=O)n2ccc(C)n2)cc1C | 0.3 | 1.54 | 0.6 | 69.9* | 37.4
COc1ccc(S(=O)(=O)N(CCc2ccccc2)CC(=O)O)cc1 | 0.5 | 0.87 | 0.4 | 52.9* | 64.7*

Screens from PubChem.
